Shown are actives, neighbours in structure and some others; about 4.5% of the full set was active somewhere.
hgDAF-12 ag: H. glycines DAF-12 receptor agonists, primary screen, cell-based, luminescence, HEK293, GAL4 fusion, UAS-luciferase | Nuclear hormone receptor DAF-12 (Heterodera glycines), GAL4 fusion | HEK293 GAL4-hgDAF12 UAS-luciferase reporter, agonist luminescence; normalized to butyrate control | activation, % at 6.8 µM | 370,000 compounds, 1.8% hits;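 active = activation above a cutoff set at the mean of all screened compounds plus 3 SD, cut at about 10% in these data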;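 also: 0% = DMSO wells and 100% = sodium butyrate wells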
DAX1 inh-1: DAX1 (NR0B1) inhibitors on StAR promoter, primary screen, cell-based, luminescence, SF-1 (NR5A1), full-length DAX-1. inhibition, % at 6.8 µM. 370,000 compounds, 1.1% hits. HEK293T StAR-luciferase reporter, SF-1/DAX-1 repression relief. AID 652010, 2013;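 active = inhibition above the mean over all tested compounds plus 3 SD, cut at about 3.6% in these data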;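 also: 0% = DAX-1 cells with DMSO and 100% = cells lacking DAX-1 with DMSO; higher inhibition means more luminescence from relief of DAX-1 repression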
DAX1 inh-2: DAX1 (NR0B1) inhibitors, primary screen, cell-based, HEK293, Gal4-DAX1, luciferase luminescence. HEK293 Gal4-DAX1 luciferase reporter. inhibition, % at 6.75 µM. 340,000 compounds, 0.99% hits. AID 504766, 2011;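 active = inhibition above the mean over all tested compounds plus 3 SD, cut at about 4.2% in these data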;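 also: 0% = DAX1-transfected cells with DMSO and 100% = empty-vector control cells with DMSO; inhibition shows as a rise in luminescence from relieved DAX1 repression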
Target sequence (P51843 207-470 limits assumed): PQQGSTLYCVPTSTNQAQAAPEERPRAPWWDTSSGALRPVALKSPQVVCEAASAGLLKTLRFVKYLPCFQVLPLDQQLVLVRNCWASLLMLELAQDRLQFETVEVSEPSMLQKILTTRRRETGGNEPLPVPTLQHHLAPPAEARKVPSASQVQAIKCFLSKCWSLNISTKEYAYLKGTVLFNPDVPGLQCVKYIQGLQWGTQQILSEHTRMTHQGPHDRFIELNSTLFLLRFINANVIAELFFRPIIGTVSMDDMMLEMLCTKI
GAA850 FXN act: FXN promoter activators, primary screen, cell-based, luciferase luminescence, HEK293 lucGAA850; HEK293 lucGAA850 FXN promoter luciferase reporter, 24 h; percent of 10 µM SAHA response; activation, % at 6 µM; 360,000 compounds, 0.56% hits; AID 540364, 2011;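 active = activation above the average of all compounds screened plus 3 SD, cutoff fixed separately per campaign, cut at about 7.5% in these data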;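 also: 0% = DMSO wells and 100% = 10 µM SAHA wells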
ssDAF12 agonist: S. stercoralis DAF-12 nuclear receptor activators, primary screen, cell-based, luminescence, HEK293, GRIP1 co-expression, lit1-tk-luc; Nuclear hormone receptor DAF-12 (Strongyloides stercoralis); HEK293 ssDAF-12/GRIP1 lit1-tk-luc reporter; % of 3 µM dafachronic acid response; activation, % at 6.8 µM; 370,000 compounds, 1% hits; AID 652126, 2013;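 active = activation above the mean over all tested compounds plus 3 SD, cut at about 0.9% in these data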;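 also: 0% = DMSO-only wells and 100% = 3 µM delta7-dafachronic acid wells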
hcDAF12 agonist: H. contortus DAF-12 nuclear receptor activators, primary screen, cell-based, luminescence, HEK293, lit1-tk-luc reporter; HEK293 hcDAF-12 lit1-tk-luc reporter; 0% DMSO, 100% Δ7-dafachronic acid; activation, % at 6.8 µM; 370,000 compounds, 1.4% hits; AID 652067, 2013;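 active = activation above the mean of all tested compounds plus 3 SD, cut at about 5.5% in these data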;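 also: 100% = response to 3 µM Δ7-dafachronic acid high control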
Active calls of the source: *; . = no result shown.

SMILES | hgDAF-12 ag | DAX1 inh-1 | DAX1 inh-2 | GAA850 FXN act | ssDAF12 agonist | hcDAF12 agonist
COc1ccc(NC(=O)C(=O)NCCN2CCN(C(=O)c3ccc(C)cc3)CC2)cc1 | -1.5 | 0.1 | 1.5 | -2.1 | 1.2* | -3.1
O=C(c1cc(-c2ccc(O)cc2)on1)N1CCN(c2ccc(F)cc2)CC1 | 1.8 | -0.9 | -1.0 | 2.6 | -1.2 | -1.1
Nc1ccccc1SC(CC(=O)c1ccccc1)c1ccc([N+](=O)[O-])cc1 (stereo not drawn) | 4.7 | -1.2 | 0.8 | 8.0* | 0.1 | 1.9
COc1ccc(-c2nc(CSCC(=O)N3CCN(C)CC3)c(C)o2)cc1OC | -2.6 | -0.4 | 6.1* | 0.7 | -0.7 | -0.5
Cn1nccc1C(=O)N/N=C/c1cccnc1 | 1.9 | 0.4 | 4.3* | 0.8 | -0.4 | 1.7
C=CCN1[C@@H](C)[C@H](c2ccccc2)Oc2cccc(NCCc3ccccc3)c2S1(=O)=O | 0.2 | 3.2 | . | . | 0.6 | -0.6
CC(C)C[C@H]1CNC(=S)N1C[C@H]1CCCN1C[C@H](Cc1ccccc1)N1C[C@H](Cc2ccc(O)cc2)N(CC2CCCCC2)C1=S | 1.1 | 3.8* | . | . | -1.2 | 0.0
COc1ccc2c(c1OC)C(=O)N1c3ccccc3COC21 (stereo not drawn) | 7.8 | 2.0 | 1.8 | 4.9 | -0.1 | 1.5
CC[C@@H](CCCc1ccc(OC)cc1)CCC(=O)N(c1ccccc1)c1ccccc1 | -0.9 | 0.2 | . | . | -1.6 | -0.5
Clc1c(-c2ccccc2)nc2ccccn12 | 8.1 | 1.9 | 2.0 | 4.8 | 1.6* | 4.4
O=C(Cn1cc2c(n1)CCCCC2)N1CCc2ccccc2C1 | -0.3 | 0.3 | 0.2 | 0.5 | -1.3 | -1.1
CCCCC1(Br)C(=O)N(c2ccccc2)N(c2ccccc2)C1=O | 2.4 | -1.1 | -0.1 | 2.9 | -1.4 | -1.6
C/C(=N/NC(=O)c1nnn(-c2nonc2N)c1-c1ccccc1)c1ccc2c(c1)OCO2 | 3.0 | 0.1 | -0.2 | 0.7 | 0.1 | 2.8
CSCc1c(C(=O)Nc2ccc3c(c2)OCO3)oc2ccccc12 | 1.0 | 0.4 | -0.5 | 1.8 | -0.5 | 2.6
O=C(Nc1ccc(Br)cc1F)c1ccc2c(c1)OCCO2 | 11.5* | 2.6 | -1.1 | 0.8 | 0.7 | 3.6
CCN(CC)C(=N)/C(C#N)=N/Nc1ccc(C)cc1 | 8.7 | 2.2 | 7.1* | 6.0 | -0.1 | 5.1
C(=C/c1nccc2c1[nH]c1ccccc12)/c1ccc2c(c1)OCO2 | 12.8* | 1.4 | -0.6 | 1.5 | -1.2 | 2.0
CC1=NN(C(N)=S)C(=O)C1N=Nc1cccc(Cl)c1C (stereo not drawn) | 2.1 | 0.2 | 1.3 | 2.6 | 0.6 | 5.1
COc1ccc(Cc2c(-c3ccc(F)cc3)nc3c4ccccc4ccn23)c(C)c1 | 2.9 | 1.0 | . | . | 0.9 | 6.0*
Cc1cccc(-n2nc(C)c3c(C(=O)O)cc(-c4cccs4)nc32)c1 | 2.1 | -0.6 | 4.6* | 0.8 | -0.9 | -0.4
O=C(NC1CCCCN(Cc2ccc(Cl)cc2)C1=O)C(c1ccccc1)c1ccccc1 (stereo not drawn) | 0.9 | -1.4 | . | . | -0.9 | -2.5
Cc1ccc2c(c1)-c1c(cnn1CC(=O)NCCc1ccccc1F)CO2 | -1.2 | 0.3 | . | . | -1.7 | 0.2
